Experimental data taken from PubChem BioAssay (NCATS).
Records with an inconclusive call do not appear. Activity calls are given as the source filed them. Calls follow the shape of the dose curve; as a rule, active = well fitted inhibition curve with a large enough effect; inconclusive = small, poorly fitted or top-dose-only effect; inactive = flat fitted curve, though single readings scatter.

How the values were obtained:
Experiment in all cases: qHTS profiling for inhibitors of Plasmodium falciparum proliferation (AID 504749); also: nearly all actives have a fitted effect of over 60% in size
Details in all cases: P. falciparum in erythrocytes, SYBR Green DNA, 72 h; series mostly up to 12.8 µM
[1] = system: 3D7
Procedure, shortened: (§1)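 In a 72 h erythrocytic culture (37 C, humidified, 5% CO2) at 2.5% hematocrit and 0.3% starting parasitemia, compounds were tested; SYBR Green I in detergent lysis buffer stained parasite DNA overnight.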

[2] = system: AA1029
Procedure, shortened: as §1

[3] = system: ATS189
Procedure, shortened: as §1

[4] = system: ATS95
Procedure, shortened: as §1

[5] = system: CP203
Procedure, shortened: as §1

[6] = system: CP217
Procedure, shortened: as §1

[7] = system: CP238
Procedure, shortened: as §1

[8] = system: CP250
Procedure, shortened: as §1

[9] = system: CP252
Procedure, shortened: as §1

[10] = system: CP260
Procedure, shortened: as §1

[11] = system: CP265
Procedure, shortened: as §1

[12] = system: CP269
Procedure, shortened: as §1

[13] = system: CP335
Procedure, shortened: as §1

[14] = system: DIV30
Procedure, shortened: as §1

[15] = system: Dd2
Procedure, shortened: as §1

[16] = system: ECU
Procedure, shortened: as §1

[17] = system: P93_24
Procedure, shortened: as §1

[18] = system: PAD
Procedure, shortened: as §1

[19] = system: PC26
Procedure, shortened: as §1

[20] = system: TAB165
Procedure, shortened: as §1

Measured: Potency
Potency is read from the fitted curve at half-maximal effect.

OCC1OC(n2cnc3c(=S)nc[nH]c32)C(O)C1O (stereo not drawn)
inactive: all assays above

N[C@@H]1C(O)OC(CO)C(O)C1O (stereo partly drawn)
not listed: [5] | [12]
inactive: all other assays above

OCC1OC([S-])[C@H](O)C(O)C1O.[Au+] (stereo partly drawn)
inactive: all assays above

NC(CCC(=O)N[C@@H](CS)C(=O)NCC(=O)O)C(=O)O (stereo partly drawn)
active: [1] 6.31 µM | [3] 8.91 µM | [10] 7.94 µM | [11] 7.94 µM | [12] 15.1 µM | [13] 6.01 µM | [14] 12 µM | [15] 5.01 µM | [16] 10 µM | [17] 3.16 µM | [18] 6.31 µM | [19] 12 µM | [20] 3.98 µM

CCC1OC(=O)C(C)[C@@H](O[C@H]2C[C@@](C)(OC)C(O)C(C)O2)C(C)[C@@H](O[C@@H]2OC(C)CC(N(C)C)C2O)[C@@](C)(O)CC(C)C(=O)[C@@H](C)C(O)[C@]1(C)O (stereo partly drawn)
not listed: [13]
inactive: all other assays above

CCC1OC(=O)CC(O)C(C)[C@@H](O[C@@H]2OC(C)[C@H](O[C@@H]3C[C@@](C)(O)C(O)C(C)O3)C(N(C)C)C2O)[C@H](CC=O)CC(C)C(=O)/C=C/C(C)=C/[C@@H]1COC1OC(C)C(O)C(OC)[C@@H]1OC (stereo partly drawn)
inactive: [16]
active: [10] 1.12 µM | [13] 1.35 µM | [15] 0.891 µM

CC(=O)OCC(=O)[C@@]12OC3(CCCC3)OC1CC1C3CCC4=CC(=O)C=C[C@@]4(C)[C@]3(F)C(O)C[C@]12C (stereo partly drawn)
inactive: [8] | [12]

COc1ccc(-c2cc(=O)c3c(O)cc(O[C@H]4OC(COC5OC(C)C(O)C(O)[C@H]5O)C(O)C(O)C4O)cc3o2)cc1O (stereo partly drawn)
inactive: all assays above

CN(C)CCc1c[nH]c2ccc(CC3COC(=O)N3)cc12 (stereo not drawn)
inactive: all assays above

CCC(=O)O[C@@]1(C(=O)CCl)C(C)CC2C3CCC4=CC(=O)C=C[C@@]4(C)[C@]3(F)C(O)C[C@]21C (stereo partly drawn)
active: [2] 10 µM | [4] 11.2 µM | [5] 13.5 µM | [7] 7.94 µM | [9] 12.6 µM | [10] 10 µM | [13] 10.7 µM | [14] 12 µM | [17] 7.94 µM | [18] 7.94 µM | [19] 10.7 µM

CC[C@@]12CCCN3CCc4c(n(c5ccccc45)[C@](O)(C(=O)OC)C1)C32 (stereo partly drawn)
not listed: [15]
inactive: all other assays above

COC1OC(CO)C(OC2OC(C(=O)O)C(OC3OC(COS(=O)(=O)O)C(OC4OC(C(=O)O)C(OC5OC(CO)C(OC6OC(C(=O)O)C(OC7OC(COS(=O)(=O)O)C(OC8OC(C(=O)O)=C[C@H](O)C8OS(=O)(=O)O)C(O)C7NC(C)=O)[C@@H](O)C6O)C(O)C5NC(C)=O)[C@@H](O)C4O)C(O)C3NC(C)=O)[C@@H](O)C2O)C(O)C1NC(C)=O (stereo partly drawn)
inactive: [5] | [12]
active: [6] 10 µM

COC1CC(O[C@H]2/C(C)=C/CC3CC(C[C@]4(CCC(C)C(C5CCCCC5)O4)O3)OC(=O)[C@H]3C=C(C)/C(=N/O)C4OC/C(=C\C=C\[C@@H]2C)[C@@]43O)OC(C)C1O (stereo partly drawn)
inactive: [5] | [12] | [15] | [19]

CCCCCCCCCc1ccc(OCCOCCOCCOCCOCCOCCOCCOCCOCCO)cc1
inactive: [2] | [4] | [7] | [8] | [9] | [10] | [11] | [14]
active: [20] 7.08 µM

CC1(C)S[C@H]2C(NC(=O)[C@@H](N)c3ccc(O)cc3)C(=O)N2[C@@H]1C(=O)O (stereo partly drawn)
inactive: all assays above

CCOC(=O)C1=CC(OC(CC)CC)C(NC(C)=O)C(N)C1 (stereo not drawn)
not listed: [14] | [19]
inactive: all other assays above

CO[C@]12C(COC(N)=O)C3=C(C(=O)C(C)=C(N)C3=O)N1CC1NC12 (stereo partly drawn)
active: [2] 2 µM | [3] 1.26 µM | [4] 1 µM | [6] 1.78 µM | [7] 0.631 µM | [8] 1.12 µM | [9] 0.794 µM | [15] 0.398 µM | [16] 1.41 µM | [17] 1 µM | [18] 0.631 µM | [20] 0.447 µM

CC(=O)OC1CCC2C3CCc4cc(O)ccc4C3CCC12C (stereo not drawn)
inactive: all assays above

C[C@@]12C=CC(=O)C=C1CCC1C3CC(O)[C@@](O)(C(=O)CO)[C@]3(C)CC(O)[C@]12F (stereo partly drawn)
inactive: all assays above

CC(C)Oc1ccc2c(=O)cc(-c3ccccc3)oc2c1
not listed: [8] | [17]
inactive: all other assays above

NCC1CCC(N)C(O[C@@H]2C(O)[C@H](O[C@H]3OC(CO)C(O)C(N)C3O)[C@@H](N)C[C@H]2N)O1 (stereo partly drawn)
inactive: all assays above

CC(=O)[C@]1(O)CCC2C3C=C(Cl)C4=CC(=O)C5CC5[C@@]4(C)C3CC[C@]21C (stereo partly drawn)
inactive: all assays above

CC1C2CCC3C4CC=C5CC(N(C)C)CC[C@@]5(C)C4CC[C@@]32CN1C (stereo partly drawn)
not listed: [10]
inactive: all other assays above

CC(=O)N[C@@H]1C(O)OC(CO)C(O)C1O (stereo partly drawn)
not listed: [15]
inactive: all other assays above
